Hits are enriched below; roughly 6.1% of the tested compounds scored in any of these assays.
D1 PAM = enhances dopamine response at the human D1 receptor | P21728 | HEK293 TREx D1 cells, calcium flux, dopamine EC20 potentiation | potentiation, % at 10 µM | hit rate 0.036% among 360,000; in the data active = potentiation above about 30%
Target sequence (P21728 whole entry, looked up): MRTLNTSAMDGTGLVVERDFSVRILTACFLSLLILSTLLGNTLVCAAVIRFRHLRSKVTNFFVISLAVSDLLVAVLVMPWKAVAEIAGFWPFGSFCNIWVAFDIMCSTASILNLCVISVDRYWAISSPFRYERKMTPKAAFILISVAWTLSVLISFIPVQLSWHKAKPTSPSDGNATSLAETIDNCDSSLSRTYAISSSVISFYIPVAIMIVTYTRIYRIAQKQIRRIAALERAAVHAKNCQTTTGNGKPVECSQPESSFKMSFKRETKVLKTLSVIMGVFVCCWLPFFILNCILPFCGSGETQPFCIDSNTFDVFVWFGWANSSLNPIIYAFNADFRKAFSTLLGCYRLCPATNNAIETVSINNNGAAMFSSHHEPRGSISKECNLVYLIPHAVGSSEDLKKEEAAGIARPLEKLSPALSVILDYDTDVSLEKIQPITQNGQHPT
DRD3 antagonist = antagonists of human D3 dopamine receptor; D3R cells, DiscoveRx beta-arrestin luminescence, antagonist mode; stronger effect = lower value; max response, negative = inhibition, %; hit rate 2.5% among 360,000; AID 652054; in the data active = max response below about -50%; inconclusive = no clear call, values can overlap the other calls
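Cells expressing the human receptor were seeded at 1500 cells/well, incubated overnight at 37 degrees C in 5% CO2, then exposed to library compounds with dopamine controls for 90 minutes at 37 degrees C before luminescent detection.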
DRD3 agonist = agonists of human D3 dopamine receptor; D3R DiscoveRx beta-arrestin cells, luminescence, 90 min; max activation, %; hit rate 0.58% among 410,000; in the data active = max activation above about 30%
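Cells at 1500/well, incubated overnight, then treated with pinned compounds (dopamine as control) for 90 min at 37 degrees C. DiscoveRx reagent added for 30 - 60 minutes at room temperature; luminescence read.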
D1 agonist = activates the human D1 dopamine receptor; P21728; HEK293 T-REx D1 cells, calcium flux, agonist mode; activation, % at 2 µM; hit rate 1% among 360,000; in the data active = activation above about 30%
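Inducible HEK293 T-REx D1 cells, force-coupled to calcium signalling, were plated at 4000 cells/well with tetracycline and held overnight at 30 C. After no-wash calcium dye loading, compound-evoked calcium rise over 180 s flagged agonists.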
D1 antag = antagonists of human D1 dopamine receptor. P21728. HEK293 TREx D1 cells, calcium flux, dopamine EC80; stronger effect = lower value. activity change, negative = inhibition, % at 10 µM. hit rate 3.2% among 360,000. AID 504652; in the data active = activity change below about -30%
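Cells carrying a force-coupled, tetracycline-inducible human D1 receptor report calcium flux. Each well gets a 10 s baseline, compound with 180 s monitoring, then an EC80 dopamine stimulus with a second 180 s kinetic read.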
Hits are given with their value; – = inactive; ? = inconclusive; · = no result shown.

SMILES	D1 PAM	DRD3 antagonist	DRD3 agonist	D1 agonist	D1 antag
COc1ccc2cc(CN(CC3CCCO3)C(=S)Nc3ccccc3)c(=O)[nH]c2c1 (stereo unspecified)	–	?	–	–	–
CCC(Oc1ccc(F)cc1)C(=O)Nc1c(C(=O)c2ccc(C)cc2)oc2ccccc12 (stereo unspecified)	–	·	–	–	–
COc1ccc(N2CCN(Cc3nc4c(c(=O)[nH]c(=O)n4C)n3Cc3ccccc3F)CC2)cc1	–	·	–	–	–
NC(=O)C1CCN(S(=O)(=O)c2ccc(N3CCCCS3(=O)=O)cc2)CC1	–	·	–	–	–
C[n+]1ccccc1/C=C/c1ccc([N+](=O)[O-])cc1	–	–	–	–	–
CCNC(=O)/C(=C\c1ccc2c(c1)OCO2)NC(=O)c1ccc(Br)cc1	–	–	–	–	–
CC(C)c1nn2c(=O)cc(COC(=O)c3ccccc3NC(=O)C3CCCCC3)nc2s1	–	·	–	–	–
COc1cccc(-c2nc(CS(=O)(=O)CC(=O)NCCc3ccccc3)c(C)o2)c1	–	–	–	–	–
COc1cccc(CN(C)C(c2ccccc2)c2ccccc2)c1OC	–	-51	–	–	–
Cn1cc(C(F)(F)F)nc1-c1ccc(OCC(O)CNCCOc2ccc(O)c(C(N)=O)c2)cc1 (stereo unspecified)	–	–	101	–	–
Cc1ccc(-c2ccc(/C=C(\C#N)C(=O)Nc3cc(C)nn3-c3ccccc3)o2)cc1	–	·	·	61	–
Cc1cc(C)n(-c2nc3ccccc3nc2Nc2ccc(N(C)C)cc2)n1	–	·	–	–	–
Cc1ccc(C(=O)COC(=O)CNC(=O)C(c2ccccc2)c2ccccc2)cc1[N+](=O)[O-]	–	-64	–	–	–
COc1ccc(N2CCN(CCCNC(=O)c3cnn(-c4ccc(C)cc4)c3-n3cccc3)CC2)cc1	–	·	–	–	–
OC(COc1ccc(OCC(O)CN2CCCCCC2)cc1)CN1CCCCCC1 (stereo unspecified)	–	–	–	–	–
Cc1ccc(NC(=O)Cn2c(=O)n(Cc3ccccc3)c(=O)c3c2c2cc(C)ccc2n3C)cc1	–	·	–	–	–
CCc1ccccc1NC(=O)Nc1cc(C(=O)NCc2ccccc2OC)ccc1N1CCCC1	–	·	–	–	–
CCOc1cccc(OCCOCCN2CCCC2)c1	–	?	–	–	–
COc1ccc(NC(=O)c2ccc3c(=O)n4nc(Nc5ccccc5C)sc4nc3c2)cc1Cl	–	·	–	–	–
Cn1nc(C(=O)NCc2ccccc2)c2ccccc2c1=O	–	–	–	–	–
CCCCC(O)CN1CCC(c2ccccc2)CC1 (stereo unspecified)	–	-57	–	–	–
O=C(NC1CC(=O)N(c2ccccc2)C1)c1ccc(S(=O)(=O)N2CCCCC2)cc1 (stereo unspecified)	–	·	–	–	·
FC(F)(F)c1nc2nc(Cl)c(Cl)nc2n1CCCN1CCOCC1	·	-57	–	·	·
COc1ccc(OC)c(C2c3c(-c4ccc(Br)cc4)n[nH]c3C(=O)N2c2ccc(Cl)cc2)c1 (stereo unspecified)	–	·	–	–	–
CC1CCN(S(=O)(=O)c2ccc3c(ccc(=O)n3CC(=O)Nc3cccc(F)c3)c2)CC1	–	·	–	–	–
SMILES	D1 PAM	DRD3 antagonist	DRD3 agonist	D1 agonist	D1 antag
COc1ccc(C(=O)OCc2cc(=O)n3nc(-c4cccs4)sc3n2)cc1	–	·	–	–	–
CCN(CC)c1ccc(NC(=O)C2CCN(c3nnc(-n4cccc4)s3)CC2)c(C)c1	–	·	–	–	-38
Cc1cccc2c1N(CCCOc1ccccc1)C(=O)C2=O	–	-50	–	–	–
Cc1ccc(CN2CCN(/N=C/c3cc([N+](=O)[O-])ccc3Cl)CC2)cc1	–	-61	–	–	–
CCOC(=O)/C(C#N)=C/c1c(N2CCN(c3ccccc3)CC2)nc2ccccn2c1=O	–	–	–	–	–
O=C(CN1C(=O)S/C(=C\c2ccccn2)C1=O)Nc1ccccc1	–	–	–	–	–
Nc1ncc(S(=O)(=O)NCc2cccc(Cl)c2)cn1	–	·	–	–	–
CCOC(=O)N1CCN(CC(=O)Nc2sc(CC)cc2C(=O)c2ccc(OC)cc2)CC1	–	–	–	–	-31
CC1CCC(C(C)C)C(OCC(O)CNC(C)c2ccccc2)C1 (stereo unspecified)	–	–	–	33	–
COc1cc(OC)c(NC(=O)C(c2ccccc2)N2Cc3ccccc3C2=O)cc1Cl (stereo unspecified)	–	·	–	–	–
CN(C)S(=O)(=O)c1cccc(NC(=S)N/N=C/c2cccc(O)c2)c1	–	–	–	–	–
CC(=O)Nc1ccc(C(=O)NC2CCSc3ccccc32)cc1 (stereo unspecified)	–	–	–	–	–
CC(C)COC(=O)C(N)C(C(=O)OCC(C)C)c1ccccc1 (stereo unspecified)	–	–	–	–	-35
OC1(c2ccc(OC(F)F)cc2)CSC(=Nc2cccnc2)N1Cc1ccco1 (stereo unspecified)	–	–	57	–	–
CCN(CC)CCOC(=O)c1cccc(Br)c1	–	-58	–	–	–
O=C(CNC(=O)c1ccc2n[nH]nc2c1)OC(C(=O)Nc1cc(C(F)(F)F)ccc1Cl)c1ccccc1 (stereo unspecified)	–	·	·	–	–
CC(=O)/C(C(=N)N1CCN(C(c2ccccc2)c2ccccc2)CC1)=C(\C)O	–	?	–	–	–
C#CCOCCOCCOCCNc1nc(N2CCN(C(=O)[C@H](CCCCN)n3cc([C@@H](N)C(C)CC)nn3)CC2)nc(N2CCN(C(=O)[C@H](CCCCN)n3cc([C@@H](N)CC(C)C)nn3)CC2)n1 (stereo partly specified)	–	–	–	–	–
COc1ccc(N2CCN(CC(O)COc3ccc4c(c3)CCC4)CC2)cc1 (stereo unspecified)	–	-79.3	–	–	–
Cc1ccc(S(=O)(=O)c2nc(-c3ccccc3)oc2SCC(=O)NC2CCCCC2)cc1	–	·	64.1	–	–
COCCCn1c(=O)c2sccc2n2c(CCCC(=O)NCc3ccc(OC)cc3)nnc12	–	–	–	–	-31
O=C(Nc1ncc(S(=O)(=O)c2ccc([N+](=O)[O-])cc2)s1)c1ccccc1F	–	–	–	38	–
Cc1nc2ccc(NC(=O)c3cncc(Br)c3)cc2s1	–	–	–	–	-36
Cc1cc(C)n2cc(CSc3nnc(SCc4cn5c(C)cc(C)nc5n4)s3)nc2n1	–	·	·	–	·
N#Cc1cc2c(nc1SCc1cccnc1)CCCCC2	–	–	–	–	–
SMILES	D1 PAM	DRD3 antagonist	DRD3 agonist	D1 agonist	D1 antag
COc1ccc(NC(=O)COc2nsnc2N2CCCCC2)cc1	–	–	–	–	-34
N#Cc1nc(Nc2cccc(F)c2)nc(NC2CCCC2)n1	–	·	·	–	-34.0
COc1ccc(-c2nc(=S)c3ccc4ccccc4c3[nH]2)cc1	–	–	–	–	-68
CCOc1cc2c(cc1OCC)C(C(=O)O)C(c1cc(Br)c(O)c(OC)c1)N(C)C2=O (stereo unspecified)	–	–	–	–	-32
CCOc1ccc(NC(=O)CN2C(=O)COc3ccc(Cl)cc32)cc1	–	–	–	–	-59.4
CCOC(=O)c1c(C)oc2c(Cl)cc(NS(=O)(=O)c3ccc(Cl)c(C)c3)cc12	–	·	–	–	-31
COc1cc(/C=C2\SC(=S)N(N3CCOCC3)C2=O)ccc1O	–	?	–	30	–
O=C(c1cnc(N2CCOCC2)c2ccccc12)N1CCN(c2ccccc2F)CC1	–	·	–	–	–
O=C(CCCN1C(=O)c2ccccc2C1=O)N1CCN(c2ccccn2)CC1	–	–	–	–	–
Nn1c(Nc2ccccc2)nc2ccccc21	–	–	–	–	–
CCCCNC(=O)C1c2cc(OC)c(OC)cc2C(=O)N(C)C1c1ccc(OC)cc1 (stereo unspecified)	–	–	–	–	–
Cc1ccc(NC(=S)NCC23C=CC(O2)C2C(=O)N(c4ccc(C)cc4)C(=O)C23)cc1 (stereo unspecified)	–	–	–	–	–
O=C(c1ccc(C(F)(F)F)cc1)C1CCCN(Cc2cccn2-c2ncccn2)C1 (stereo unspecified)	–	–	–	–	–
COc1ccc(CNC(=O)c2c(C)cc(=O)oc2C)cc1	–	–	–	–	-33
